Data published in PubChem BioAssay (NCATS).
Records with an inconclusive call do not appear. Entries that show only a call come without a potency. Calls of active or inactive are those of the source. Calls follow the shape of the dose curve; as a rule, active = well fitted activation curve with a large enough effect; inconclusive = small, poorly fitted or top-dose-only effect; inactive = flat fitted curve, though single readings scatter.

Test: Primary redox qHTS assay for identification of artifact compounds. (AID 1845223)
Conditions: Amplex Red/HRP redox cycling with DTT, fluorescence; series mostly up to 53.8 µM
Method in brief: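 Redox-cycling detection via DTT (250 uM final) oxidation coupled to Amplex Red (25 uM)/HRP (250 mU/mL) in HBSS. 15 min preincubation plus 30 min after DTT, room temperature. Ex/Em 525/598 nm; 4-parameter Hill fit against DMSO and 10 uM DA3003.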

| Structure (SMILES) | Potency |
| --- | --- |
| CCCC/C=C\CCCCCc1cc(=O)c2ccccc2n1C | inactive |
| C=C1C(=O)O[C@@H]2C[C@]3(C)[C@@H](CCC(C)=O)[C@@H]3C[C@H]12 | inactive |
| CC1=C2C[C@H]3OC(=O)[C@H](O)[C@@]4(O)[C@@H](C)[C@@H](O)[C@H](O)C([C@@]2(C)[C@H](O)[C@@H](O)C1)[C@@]34C (some centres undefined) | inactive |
| O=C(O)c1ccc(NC(=O)[C@H](CC2CCCC2)n2cnc(C(F)(F)F)c2)nc1 | inactive |
| CC1(C(=O)O)CCCC2(C)C3CC4C5CC3(CCC12)CC45C (centres undefined) | inactive |
| O=C(NC/C=C/CN1CCN(c2cccc(Cl)c2Cl)CC1)c1ccc(-c2ccccn2)cc1 | inactive |
| CC(=O)NC(C(=O)OC1CCC(C)(C)C2CC=C3C(=O)OCC3C12C)C(C)C (centres undefined) | inactive |
| CC(=O)OCC1=CCC2C(C)(C)CCCC2(C)C12CCC(C)(CC(=O)O)O2 (centres undefined) | inactive |
| COC(=O)C(CC1(O)c2ccccc2N2C(=O)C(C)(C)N(O)C21)n1cnc2ccccc2c1=O (centres undefined) | inactive |
| COc1ccc(S(=O)(=O)Nc2nc(-c3cccc([N+](=O)[O-])c3)cs2)cc1OC | inactive |
| C=CCC/C=C/C#CCCCCCCCC[C@H]1C(=O)O[C@H](C)[C@@H]1O | inactive |
| CCOC(=O)COc1ccc2c(c1)C[C@@H](NC[C@H](O)c1cccc(Cl)c1)CC2 | inactive |
| CCCCC(=O)N1c2ccccc2NC2=C(C(=O)CCC2)C1c1ccccc1Cl (centres undefined) | inactive |
| C[C@H]1[C@H](C)CC[C@]2(C(=O)O)CC[C@]3(C(=O)O)C(=CCC4[C@@]5(C)CC[C@H](O[C@@H]6O[C@@H](C)[C@H](O)[C@@H](O)[C@H]6O)C(C)(C)C5CC[C@]43C)[C@H]12 (some centres undefined) | inactive |
